Compounds without any hit were thinned out: in the full panel of roughly 83,000, 20% have a hit.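 Activity criterion: percent growth below 10, measured after cells in 96-well plates were exposed to a single compound concentration for 48 hours.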 The source made the active and inactive calls.
Tests used:
Test in all cases: NCI-60 one-dose screen, 48 h (100 = growth as untreated, 0 = no growth, -100 = all killed)
Conditions in all cases: 10 µM unless noted
T-47D breast = system: T-47D breast
BT-549 breast = system: BT-549 breast
MDA-MB-435 melanoma = system: MDA-MB-435 melanoma
SW-620 colon = system: SW-620 colon
MCF7 breast = system: MCF7 breast
HCT-116 colon = system: HCT-116 colon
HCC-2998 colon = system: HCC-2998 colon
KM12 colon = system: KM12 colon

Measured: growth

CN(C)c1ccc(C(=C2C=CC(=[N+](C)C)C=C2)c2ccc(N(C)C)cc2)cc1
active: T-47D breast -19.2% | BT-549 breast -66% | MDA-MB-435 melanoma -82.6% | SW-620 colon -67.2% | MCF7 breast -71.6% | HCT-116 colon -83.3% | HCC-2998 colon -91.6% | KM12 colon -95.6%

COc1c(C)c2c(c(O)c1C/C=C(\C)CCC(=O)O)C(=O)OC2
inactive: T-47D breast 44.7% | BT-549 breast 35.4% | MDA-MB-435 melanoma 30.1% | SW-620 colon 21.7% | MCF7 breast 23.9% | HCT-116 colon 13.3% | HCC-2998 colon 33.3% | KM12 colon 29.1%

Cc1cc(C)c(C#N)c(Sc2nc(C)c([N+](=O)[O-])c(C)c2C#N)n1
active: HCT-116 colon 9.65%
inactive: T-47D breast 68.7% | BT-549 breast 43.1% | MDA-MB-435 melanoma 42.9% | SW-620 colon 19.2% | MCF7 breast 26.4% | HCC-2998 colon 100% | KM12 colon 60.8%

CC(=O)c1ccc2c(c1)CCc1ccccc1-2
inactive: T-47D breast 97.8% | BT-549 breast 104% | MDA-MB-435 melanoma 100% | SW-620 colon 102% | MCF7 breast 90.2% | HCT-116 colon 96.6% | HCC-2998 colon 109% | KM12 colon 109%

Cc1nnc(N/N=C/c2ccc([N+](=O)[O-])o2)[nH]c1=O
active: T-47D breast -6.92% | BT-549 breast -22.1% | MCF7 breast 3.92% | HCT-116 colon 9.54%
inactive: MDA-MB-435 melanoma 12% | SW-620 colon 18.7% | HCC-2998 colon 22.2% | KM12 colon 14.2%

CSc1nc(C)c(C(=O)CCN2CCN(c3ccccn3)CC2)s1
inactive: T-47D breast 66.7% | BT-549 breast 113% | MDA-MB-435 melanoma 104% | SW-620 colon 100% | MCF7 breast 61.2% | HCT-116 colon 105% | HCC-2998 colon 106% | KM12 colon 106%

N#CC(=C1SCS1)[N+](=O)[O-]
inactive: T-47D breast 29.1% | MDA-MB-435 melanoma 16.4% | SW-620 colon 19.3% | MCF7 breast 16.7% | HCT-116 colon 35.8% | HCC-2998 colon 27% | KM12 colon 14.2%
active: BT-549 breast -6.56%

CCCCC(CCc1ccc([N+](=O)[O-])cc1)(C(C)=O)C(=O)OCC (stereo unspecified)
inactive: T-47D breast 90% | BT-549 breast 117% | MDA-MB-435 melanoma 100% | SW-620 colon 91.4% | MCF7 breast 91.1% | HCT-116 colon 92.2% | HCC-2998 colon 109% | KM12 colon 92%

c1ccc2sc(SSN3CC4CCC(CC4)C3)nc2c1
inactive: T-47D breast 96.5% | BT-549 breast 126% | MDA-MB-435 melanoma 108% | SW-620 colon 110% | MCF7 breast 107% | HCT-116 colon 103% | HCC-2998 colon 123% | KM12 colon 145%

COc1cc(/C=C/C(=O)CC(=O)/C=C/c2ccc(O)c(OC)c2)ccc1O
active: MDA-MB-435 melanoma 1.75% | HCT-116 colon 0.952% | HCC-2998 colon -74.8% | KM12 colon 0.643%
inactive: T-47D breast 50.7% | BT-549 breast 13.9% | SW-620 colon 23.1% | MCF7 breast 17%

Cc1cc(C(=O)c2ccc(Cl)cc2)ccc1O
inactive: T-47D breast 97% | BT-549 breast 94.7% | MDA-MB-435 melanoma 95.6% | SW-620 colon 98% | MCF7 breast 108% | HCT-116 colon 84.8% | HCC-2998 colon 102% | KM12 colon 103%

COC(=O)c1nc(=S)[nH]c(C(=O)OC)c1C(=O)c1ccc(Cl)c(Cl)c1
inactive: T-47D breast 100% | BT-549 breast 129% | MDA-MB-435 melanoma 106% | SW-620 colon 106% | MCF7 breast 97.4% | HCT-116 colon 106% | HCC-2998 colon 113% | KM12 colon 112%

Cc1cc(C(=C2C=CC(=Nc3ccccc3)C=C2)c2ccc(Nc3ccccc3)cc2)ccc1N
active: T-47D breast -50.1% | BT-549 breast -88.9% | MDA-MB-435 melanoma -68% | SW-620 colon -70.4% | MCF7 breast -44.3% | HCT-116 colon 0.559% | HCC-2998 colon -90.7% | KM12 colon -89.2%

Cc1cccc2c(N)c3ccccc3nc12
inactive: BT-549 breast 14%
active: T-47D breast -2.75% | MDA-MB-435 melanoma -12.1% | SW-620 colon 0.0537% | MCF7 breast 5.35% | HCT-116 colon 0.783% | HCC-2998 colon 2.09% | KM12 colon 9.35%

CCN(CC)c1ccc(/C=C\C(=O)c2ccc(NC(C)=O)cc2)cc1
inactive: T-47D breast 76.3% | BT-549 breast 94.8% | MDA-MB-435 melanoma 10.9% | SW-620 colon 42.5% | MCF7 breast 71.3% | HCT-116 colon 58.6% | HCC-2998 colon 77.9% | KM12 colon 48.1%

CCN1/C(=C/C(C)=C/c2sc3ccc4ccccc4c3[n+]2CC)Sc2ccc3ccccc3c21
active: T-47D breast -69.8% | BT-549 breast -93.3% | MDA-MB-435 melanoma -97.2% | SW-620 colon -94.2% | MCF7 breast -84.5% | HCT-116 colon -69.5% | HCC-2998 colon -76.1% | KM12 colon -93.6%

CCOc1ccc(C(CN2CCOCC2)C(C)=O)cc1OC (stereo unspecified)
inactive: T-47D breast 33.2% | BT-549 breast 91.2% | MDA-MB-435 melanoma 97.6% | SW-620 colon 60% | MCF7 breast 13.4% | HCT-116 colon 97.3% | HCC-2998 colon 115% | KM12 colon 93.3%

Clc1ccc(Cc2nc3ccccc3s2)cc1
inactive: T-47D breast 79.6% | BT-549 breast 86.7% | MDA-MB-435 melanoma 92.5% | SW-620 colon 101% | MCF7 breast 77.4% | HCT-116 colon 97.8% | HCC-2998 colon 103% | KM12 colon 93.2%

CCCC[n+]1c(/C=C\c2c(OC)cc(OC)cc2OC)ccc2ccccc21
active: T-47D breast -3.69% | MDA-MB-435 melanoma -41.2% | SW-620 colon 5.08% | MCF7 breast 4.3% | HCT-116 colon 2.83% | HCC-2998 colon 2.5% | KM12 colon -78.6%
inactive: BT-549 breast 15.5%

COC(=O)C(=[N+]=[N-])C(=O)c1ccc([N+](=O)[O-])o1
inactive: T-47D breast 89.7% | BT-549 breast 101% | MDA-MB-435 melanoma 103% | SW-620 colon 44% | MCF7 breast 65.1% | HCT-116 colon 73.4% | HCC-2998 colon 107% | KM12 colon 94.9%

CCCCCCCCCCCCSC(=N)N
active: T-47D breast -35.5% | MDA-MB-435 melanoma -73.2% | SW-620 colon -61.5% | MCF7 breast -30.8% | HCT-116 colon -64.2% | HCC-2998 colon -80.5% | KM12 colon -21.1%
inactive: BT-549 breast 63.6%

CC(=O)C1Cc2ccccc2C1=O (stereo unspecified)
inactive: T-47D breast 101% | BT-549 breast 91.3% | MDA-MB-435 melanoma 103% | SW-620 colon 101% | MCF7 breast 95.4% | HCT-116 colon 103% | HCC-2998 colon 108% | KM12 colon 102%

c1csc(-c2[nH]nc3c2CCc2ccccc2-3)c1
active: T-47D breast -61.7% | MCF7 breast 5.26%
inactive: BT-549 breast 98.5% | MDA-MB-435 melanoma 104% | SW-620 colon 106% | HCT-116 colon 99.1% | HCC-2998 colon 43.6% | KM12 colon 23.5%

CC(C)c1ccc(C(=O)OC2CCCC2)cc1
inactive: T-47D breast 91.2% | BT-549 breast 97.5% | MDA-MB-435 melanoma 101% | SW-620 colon 99.7% | MCF7 breast 95.7% | HCT-116 colon 92.3% | HCC-2998 colon 99% | KM12 colon 99.9%

CCNc1nnnn1CC
inactive: T-47D breast 106% | BT-549 breast 110% | MDA-MB-435 melanoma 107% | SW-620 colon 104% | MCF7 breast 95.7% | HCT-116 colon 102% | HCC-2998 colon 110% | KM12 colon 110%

CC1=CC(=NC(=O)CBr)C=C/C1=N\S(=O)(=O)c1ccccc1
inactive: T-47D breast 12.3% | BT-549 breast 65.6% | MDA-MB-435 melanoma 43.4% | SW-620 colon 17% | MCF7 breast 16.3% | HCT-116 colon 22.8% | HCC-2998 colon 110% | KM12 colon 106%

CCOc1ccc(Nc2nc3c(s2)C(=O)c2ccccc2C3=O)cc1
inactive: T-47D breast 59% | BT-549 breast 87.4% | SW-620 colon 70% | MCF7 breast 42.9% | HCT-116 colon 52.7% | HCC-2998 colon 118% | KM12 colon 81.4%
active: MDA-MB-435 melanoma -80.2%

Oc1ccc(Cl)cc1C(c1cc(Cl)ccc1O)C(Cl)(Cl)Cl
active: T-47D breast 9.95% | SW-620 colon 4.62% | MCF7 breast 8.95% | HCT-116 colon -35.2% | HCC-2998 colon -45.5% | KM12 colon -55.5%
inactive: BT-549 breast 44.9% | MDA-MB-435 melanoma 29.4%

O=C1C=CC(=O)N1c1ccccc1
inactive: T-47D breast 99.8% | BT-549 breast 97.1% | MDA-MB-435 melanoma 109% | SW-620 colon 80.9% | MCF7 breast 106% | HCT-116 colon 75.1% | HCC-2998 colon 98.7% | KM12 colon 103%

C/C=C/c1cc2c(c(=O)o1)C(=O)[C@@H](O)[C@H](C)O2
inactive: T-47D breast 20.4% | BT-549 breast 18.2% | MDA-MB-435 melanoma 65.6% | SW-620 colon 19.5% | MCF7 breast 26.1% | HCT-116 colon 14.1% | HCC-2998 colon 79.5% | KM12 colon 42.2%

COC(=O)[C@]1(C)CCC[C@]2(C)c3ccc(C(C)C)cc3C(=O)[C@@H](Br)[C@@H]12
inactive: T-47D breast 53.1% | BT-549 breast 116% | MDA-MB-435 melanoma 91.8% | SW-620 colon 86.3% | MCF7 breast 57.6% | HCT-116 colon 85.3% | HCC-2998 colon 106% | KM12 colon 104%

CN(C)CCN(C)CC(C)(C)C(=O)/C=C/c1ccc(Cl)c(Cl)c1
active: T-47D breast -56.7% [100 µM] | BT-549 breast -96% [100 µM] | MDA-MB-435 melanoma -96.5% [100 µM] | SW-620 colon -81.1% [100 µM] | MCF7 breast -66.4% [100 µM] | HCT-116 colon -93.4% [100 µM] | HCC-2998 colon -90.4% [100 µM] | KM12 colon -93.4% [100 µM]
